Experiment [1] is described as follows: qHTS assay to identify aromatase inhibitors - cell viability counter screen (AID 743084).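 Note: cells stimulated with testosterone during compound exposure; nearly all actives have a fitted effect of over 55% in size.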 Note: potency is the fitted concentration of half-maximal effect.
Experiment [2] can be described thus: qHTS assay to identify small molecule that activate the aryl hydrocarbon receptor (AhR) signaling pathway - cell viability counter screen (AID 743086). Note: nearly all actives have a fitted effect of over 45% in size. Note: potency is the fitted concentration of half-maximal effect. In outline: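 Cytotoxicity counter screen: CellTiter-Fluor signal (30 min, 37 C) in 4000 HepG2 cells/well carrying the DRE-luciferase reporter, following 24 h compound exposure at 37 C.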
For experiment [3], the target named is Peroxisome proliferator-activated receptor gamma (Homo sapiens) (UniProt P37231). The experiment in a line: qHTS assay to identify small molecule agonists of the peroxisome proliferator-activated receptor gamma (PPARg) signaling pathway (AID 743094; active = well fitted activation curve with a large enough effect in the signal ratio in the repeat runs, not every such curve was filed as active; the % refers to the signal ratio). The method in brief:
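Agonist activity was taken from a beta-lactamase reporter (FRET substrate, 1 h at room temperature) in HEK293H cells carrying a PPARg UAS-bla construct. Compounds in DMSO were incubated 17 h at 37C after a 5 h cell pre-incubation.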

The target is the same in experiment [4]. The experiment is described as follows: qHTS assay to identify small molecule antagonists of the peroxisome proliferator-activated receptor gamma (PPARg) signaling pathway (AID 743191; calls by dose curve; note: series mostly up to about 63 µM; nearly all actives have a fitted effect of over 30% in size). In outline:
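Beta-lactamase reporter under UAS control in HEK293H PPARg-bla cells; compound treatment 17 h at 37C. Read-out: fluorescence intensity after 1 h room-temperature incubation with LiveBLAzer B/G FRET substrate.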

Experiment [5] in a line: qHTS assay for small molecule agonists of the antioxidant response element (ARE) signaling pathway - cell viability counter screen (AID 743203; calls by dose curve; note: nearly all actives have a fitted effect of over 55% in size; note: potency is the fitted concentration of half-maximal effect). The method in brief: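 Viability counter screen: CellTiter-Glo luminescence, read after 30 min at room temperature, in ARE-bla HepG2 wells. Compound exposure lasted 16 h at 37C/5% CO2, following a 5 h pre-incubation of the cells after plating.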

Experiment [6] in a line: qHTS assay for small molecule activators of the heat shock response signaling pathway - cell viability counter screen (AID 743209). Note: nearly all actives have a fitted effect of over 50% in size. The method in brief:
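Cytotoxicity counter screen run in the same wells as the heat-shock bla reporter assay: HeLa HSE-bla cells, 5 h compound exposure at 37 C, viability read by CellTiter-Glo luminescence.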

Experiment [7] in a line: qHTS assay for small molecule activators of the heat shock response signaling pathway (AID 743210; active = well fitted activation curve with a large enough effect in the signal ratio in the repeat runs, with a control signal flat, not every such curve was filed as active; the % refers to the signal ratio; note: series mostly up to about 63 µM). In outline:
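Compound exposure lasted 5 h at 37 C in HeLa cells carrying a heat-shock-element-driven beta-lactamase reporter. Read-out: fluorescence intensity after 2.5 h room-temperature loading with LiveBLAzer B/G FRET substrate.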

The nature of experiment [8]: qHTS assay to identify small molecule agonists of the peroxisome proliferator-activated receptor delta (PPARd) signaling pathway - cell viability counter screen (AID 743211). Note: nearly all actives have a fitted effect of over 55% in size. The method in brief:
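qHTS cell viability: PPARd-bla HEK293H; 17 h cpd, 37C; CellTiter-Glo, luminescence at 30 min RT.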

The target of experiment [9] is Peroxisome proliferator-activated receptor delta (Homo sapiens) (UniProt Q03181). The experiment in a line: qHTS assay to identify small molecule agonists of the peroxisome proliferator-activated receptor delta (PPARd) signaling pathway (AID 743212; calls by dose curve;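 note: HEK293H cells with PPARd UAS beta-lactamase reporter GeneBLAzer system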). In outline:
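Beta-lactamase reporter readout: a ratiometric FRET signal from the LiveBLAzer substrate after 2 h at room temperature. Compound exposure at 37 °C in PPARδ-bla HEK293H cells driven by an upstream activator sequence.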

A short description of experiment [10]: qHTS assay to identify small molecule antagonists of the peroxisome proliferator-activated receptor delta (PPARd) signaling pathway - cell viability counter screen (AID 743213). Note: nearly all actives have a fitted effect of over 50% in size. The method in brief:
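HEK293H cells with the PPARd UAS-bla reporter, co-treated 17 h at 37 C with compounds and L165041 (300 nM final), were lysed with CellTiter-Glo. Luminescence indicated viable cell content.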

In experiment [11] the target is Peroxisome proliferator-activated receptor delta (Homo sapiens) (UniProt Q03181). The experiment in a line: qHTS assay to identify small molecule antagonists of the peroxisome proliferator-activated receptor delta (PPARd) signaling pathway (AID 743215; active = well fitted inhibition curve with a large enough effect in the signal ratio in the repeat runs, not every such curve was filed as active; the % refers to the signal ratio;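 note: cells stimulated with agonist L165041 at 300 nM final during compound exposure; series mostly up to about 62 µM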). In outline:
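Agonist L165041 (300 nM final) added with compound to PPARd-bla HEK293H UAS-bla reporter cells; 17 h incubation at 37 C. Read-out: LiveBLAzer FRET substrate, 2 h at room temperature, fluorescence intensity.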

The target of experiment [12] is Bile acid receptor (Homo sapiens) (UniProt Q96RI1). The experiment in a line: qHTS assay to identify small molecule antagonists of the farnesoid-X-receptor (FXR) signaling pathway (AID 743217; active = well fitted inhibition curve with a large enough effect in the signal ratio in the repeat runs, not every such curve was filed as active; the % refers to the signal ratio; note: potency is the fitted concentration of half-maximal effect). The method in brief: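 Antagonist mode: chenodeoxycholic acid at 50 uM final stimulates a UAS-driven beta-lactamase reporter in HEK 293T FXR-bla cells during 16 h, 37C compound exposure. Read-out is FRET substrate fluorescence after 2 h at room temperature.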

Experiment [13] in a line: qHTS assay to identify small molecule agonists of the farnesoid-X-receptor (FXR) signaling pathway - cell viability counter screen (AID 743218). Note: nearly all actives have a fitted effect of over 45% in size. In outline:
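Viability counter screen in the same wells: CellTiter-Glo luminescence, 30 min room-temperature incubation, measured after the beta-lactamase read. Cells were GeneBLAzer FXR-UAS-bla HEK 293T, compound-treated 16 h at 37C.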

The target in experiment [14] is Bile acid receptor (Homo sapiens) (UniProt Q96RI1). The experiment is described as follows: qHTS assay to identify small molecule agonists of the farnesoid-X-receptor (FXR) signaling pathway (AID 743220; active = well fitted activation curve with a large enough effect in the signal ratio in the repeat runs, not every such curve was filed as active; the % refers to the signal ratio). In outline:
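FXR-UAS-bla HEK 293T cells carrying a UAS-driven beta-lactamase reporter were plated for 5 h at 37C/5% CO2, then exposed to DMSO-dissolved Tox21 10K compounds for 16 h at 37C. A LiveBLAzer B/G FRET substrate was loaded for 2 h at room temperature before fluorescence reading.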

Experiment [15] addresses Vitamin D3 receptor (Homo sapiens) (UniProt P11473). The experiment is described as follows: qHTS assay to identify small molecule agonists of the vitamin D receptor (VDR) signaling pathway (AID 743222; calls by dose curve). In outline: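 Agonist mode, beta-lactamase reporter: fluorescence from LiveBLAzer B/G FRET substrate (2 h, room temperature) read after 16 h compound treatment at 37 C of VDR-bla cells, which were pre-incubated 4 h after seeding.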

Experiment [16] shares this target. The experiment in a line: qHTS assay to identify small molecule antagonists of the vitamin D receptor (VDR) signaling pathway (AID 743223; active = well fitted inhibition curve with a large enough effect in the signal ratio in the repeat runs, not every such curve was filed as active; the % refers to the signal ratio). The method in brief:
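Reporter line VDR-bla; stimulus 1alpha,25-(OH)2 vitamin D3, 3 nM final; compound co-addition, 16 h 37C/5% CO2; LiveBLAzer B/G substrate 2 h RT; fluorescence intensity.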

Experiment [17] in a line: qHTS assay for small molecule agonists of the antioxidant response element (ARE) signaling pathway (AID 743202; active = well fitted activation curve with a large enough effect in the signal ratio in the repeat runs, not every such curve was filed as active; the % refers to the signal ratio; note: potency is the fitted concentration of half-maximal effect). The method in brief:
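After 16 hours of compound treatment at 37 C, HepG2 cells with a stably integrated ARE-driven beta-lactamase reporter were loaded 2 hours at room temperature with LiveBLAzer B/G FRET substrate and fluorescence intensity measured.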

A short description of experiment [18]: qHTS assay to identify small molecule antagonists of the farnesoid-X-receptor (FXR) signaling pathway - cell viability counter screen (AID 743221; active = well fitted cell-killing curve with a large enough effect in the repeat runs, not every such curve was filed as active; note: nearly all actives have a fitted effect of over 50% in size). In outline:
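After a 5 h settling period, FXR-bla HEK 293T cells receive compound and chenodeoxycholic acid (50 uM final) and incubate 16 h at 37 C; CellTiter-Glo luminescence, read after 30 min at room temperature, reports cell viability.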

A short description of experiment [19]: qHTS assay to identify small molecule antagonists of the peroxisome proliferator-activated receptor gamma (PPARg) signaling pathway - cell viability counter screen (AID 743194). Note: nearly all actives have a fitted effect of over 55% in size. Note: potency is the fitted concentration of half-maximal effect. The method in brief: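 Viability was measured as CellTiter-Glo luminescence in GeneBLAzer PPARg UAS-bla HEK293H cells. These cells had been exposed 17 h at 37 C to compounds together with rosiglitazone at 50 nM final, with the beta-lactamase readout taken in the same wells.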

The source of these data is PubChem BioAssay (Tox21).

Several values for one entry are separate records, joined by “and”; a condition that tells them apart may be missing. Equal entries are not always repeated. Inconclusive results are not listed. Activity calls are given as the source filed them. Unless noted, calls come from the whole dose curve; as a rule, active = well fitted curve in the direction sought with a large enough effect in the repeat runs; inconclusive = weak or mixed curves; inactive = no such curve, though single readings can be large; an effect the other way counts as inactive or inconclusive.

Bile acid receptor (Homo sapiens), sequence (Q96RI1 whole entry, looked up): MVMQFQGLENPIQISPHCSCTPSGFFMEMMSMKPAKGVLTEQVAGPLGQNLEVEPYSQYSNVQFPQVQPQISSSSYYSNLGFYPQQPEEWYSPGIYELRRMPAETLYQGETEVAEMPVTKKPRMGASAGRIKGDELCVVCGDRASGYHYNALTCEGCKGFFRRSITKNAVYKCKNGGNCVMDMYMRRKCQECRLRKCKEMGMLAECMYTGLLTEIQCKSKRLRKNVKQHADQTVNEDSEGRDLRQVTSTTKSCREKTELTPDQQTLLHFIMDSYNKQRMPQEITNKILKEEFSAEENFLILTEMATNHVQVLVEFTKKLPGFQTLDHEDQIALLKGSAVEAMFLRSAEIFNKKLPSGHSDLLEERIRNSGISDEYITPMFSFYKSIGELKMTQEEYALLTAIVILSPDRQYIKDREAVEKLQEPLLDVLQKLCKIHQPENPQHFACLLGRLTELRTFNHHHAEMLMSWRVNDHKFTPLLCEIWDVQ
Peroxisome proliferator-activated receptor gamma (Homo sapiens), sequence (P37231 whole entry, looked up): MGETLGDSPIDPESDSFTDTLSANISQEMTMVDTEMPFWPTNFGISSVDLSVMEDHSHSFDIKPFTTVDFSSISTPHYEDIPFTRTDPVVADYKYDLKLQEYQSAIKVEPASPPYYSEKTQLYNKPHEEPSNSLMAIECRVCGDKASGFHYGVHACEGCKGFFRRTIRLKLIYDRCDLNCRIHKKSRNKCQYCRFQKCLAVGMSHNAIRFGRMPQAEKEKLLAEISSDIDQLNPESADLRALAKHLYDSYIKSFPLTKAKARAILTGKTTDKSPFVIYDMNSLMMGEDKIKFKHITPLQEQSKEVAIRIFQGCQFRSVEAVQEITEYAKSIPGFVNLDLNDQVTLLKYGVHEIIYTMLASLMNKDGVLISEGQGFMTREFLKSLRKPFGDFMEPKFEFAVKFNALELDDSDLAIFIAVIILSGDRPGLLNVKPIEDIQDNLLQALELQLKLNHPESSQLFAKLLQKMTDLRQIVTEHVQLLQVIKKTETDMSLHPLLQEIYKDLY
Peroxisome proliferator-activated receptor delta (Homo sapiens), sequence (Q03181 whole entry, looked up): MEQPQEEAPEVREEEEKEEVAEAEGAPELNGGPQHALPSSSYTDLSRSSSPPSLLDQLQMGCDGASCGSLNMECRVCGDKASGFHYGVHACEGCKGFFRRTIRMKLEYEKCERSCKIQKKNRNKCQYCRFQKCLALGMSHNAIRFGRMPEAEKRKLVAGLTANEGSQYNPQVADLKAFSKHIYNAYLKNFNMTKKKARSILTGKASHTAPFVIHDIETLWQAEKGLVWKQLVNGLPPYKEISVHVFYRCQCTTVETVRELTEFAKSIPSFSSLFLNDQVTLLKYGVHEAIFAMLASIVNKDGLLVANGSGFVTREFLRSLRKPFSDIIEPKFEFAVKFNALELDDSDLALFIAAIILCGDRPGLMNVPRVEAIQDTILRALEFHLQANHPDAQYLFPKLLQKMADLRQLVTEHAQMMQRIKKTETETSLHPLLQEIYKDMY
Vitamin D3 receptor (Homo sapiens), sequence (P11473 whole entry, looked up): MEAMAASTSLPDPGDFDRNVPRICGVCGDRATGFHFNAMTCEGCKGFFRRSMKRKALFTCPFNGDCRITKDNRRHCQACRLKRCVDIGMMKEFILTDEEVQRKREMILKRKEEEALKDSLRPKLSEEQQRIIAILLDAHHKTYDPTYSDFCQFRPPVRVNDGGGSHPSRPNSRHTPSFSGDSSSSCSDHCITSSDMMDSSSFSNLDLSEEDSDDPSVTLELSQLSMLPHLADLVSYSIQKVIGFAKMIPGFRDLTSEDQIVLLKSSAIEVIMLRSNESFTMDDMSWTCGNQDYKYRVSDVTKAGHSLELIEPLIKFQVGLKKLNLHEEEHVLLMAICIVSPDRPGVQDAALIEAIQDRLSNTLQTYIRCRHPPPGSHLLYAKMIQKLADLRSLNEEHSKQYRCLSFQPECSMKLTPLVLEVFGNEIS

As for `Oc1c(Cl)ccc(Cl)c1Cl`, the Potency entry in [1], in experiment [2], in experiment [4], in experiment [5], in experiment [6] and in [8] was “inactive” in each case. Further, the Potency result in experiment [10], in [12] and in experiment [13] was “inactive” each time. Moreover, the call in experiment [3], in experiment [7], in experiment [9], in [11], in experiment [14] and in experiment [15] was inactive. Further, in experiment [16], the compound was called inactive.

In the case of `CC1(C)OC(=O)NC1=O`, the Potency entry in experiment [1], in [2], in experiment [4], in [17], in [5] and in experiment [6] was “inactive” in each case. The Potency result in [8], in [10], in [12], in experiment [13] and in [18] was “inactive” throughout. In addition, the result in experiment [3], in experiment [7], in experiment [9], in experiment [11], in experiment [14] and in experiment [15] was inactive. In experiment [16], the call was inactive.

With `OC[C@@H](O)[C@@H](O[C@@H]1O[C@H](CO)[C@H](O)[C@H](O)[C@H]1O)[C@H](O)[C@@H](O)CO`, the Potency entry in experiment [1], in experiment [2], in experiment [4], in [17], in [5] and in experiment [6] was “inactive” throughout. In addition, the Potency result in [8], in [10], in [13] and in experiment [18] was “inactive” throughout. The compound was called inactive in experiment [3], in experiment [15] and in [16].

With `CCOC(=O)C(C)Oc1ccc(Oc2cnc3cc(Cl)ccc3n2)cc1` (configuration not stated), the Potency entry in experiment [1], in experiment [2], in [4], in [17], in experiment [5] and in [6] was “inactive” each time. Besides, the Potency result in experiment [8], in [10], in [12] and in experiment [13] was “inactive” in each case. The compound was classed as inactive in [3], in [9], in experiment [11], in experiment [14] and in experiment [15].

For the compound `COc1ccc(-c2coc3cc(O)cc(O)c3c2=O)cc1`, the Potency entry in [2], in [4], in experiment [19], in experiment [5], in experiment [6] and in experiment [8] was “inactive” throughout. In addition, the Potency result in experiment [10] and in [13] was “inactive” each time. In addition, the result in experiment [7], in experiment [11], in experiment [15] and in experiment [16] was inactive.

Regarding `Nc1ccc(O)c(N)c1`, the Potency in experiment [1] was 54.1 µM (active); in experiment [2] it was 43.3 µM (active); in [19], 43.6 µM (active). The result in experiment [3], in experiment [15] and in [16] was inactive. The Potency result in experiment [17], in [5], in [6], in [8], in experiment [10] and in [13] was “inactive” throughout.

For the compound `CN1CCOCC1`, the Potency entry in experiment [1], in experiment [2], in [17], in experiment [5], in experiment [6] and in experiment [8] was “inactive” in each case. Also, the Potency result in experiment [10] and in experiment [13] was “inactive” in each case. In addition, the compound was classed as inactive in [7], in experiment [15] and in [16].

Turning to `C1CN(SSN2CCOCC2)CCO1`, in [1], the Potency is 61.1 µM (active). Besides, the Potency entry in [2], in [19], in experiment [17], in experiment [5], in experiment [6] and in experiment [8] was “inactive” each time. In addition, the Potency result in experiment [10], in experiment [12], in experiment [13] and in experiment [18] was “inactive” in each case. Further, the result in experiment [3], in [9], in experiment [11] and in [14] was inactive.

Take `Brc1nc2ccccc2s1`: the Potency entry in experiment [1], in [2], in [4], in experiment [5], in experiment [6] and in [8] was “inactive” in each case. Also, the Potency result in experiment [10], in [12], in [13] and in [18] was “inactive” in each case. The outcome in experiment [3], in experiment [7], in experiment [9], in experiment [11], in experiment [14] and in experiment [15] was inactive.

`Clc1ccc(Sc2cc(Cl)c(Cl)cc2Cl)cc1`: the Potency entry in experiment [1], in experiment [2], in experiment [17], in [5], in experiment [6] and in [8] was “inactive” throughout. Also, the Potency entry in experiment [10] and in experiment [13] was “inactive” each time. In addition, the call in experiment [3], in [15] and in experiment [16] was inactive.

As to `COC(=O)C(C)Oc1ccc(Oc2ncc(C(F)(F)F)cc2Cl)cc1` (configuration not stated), the Potency result in experiment [1], in experiment [2], in [4], in experiment [5], in experiment [6] and in experiment [8] was “inactive” in each case. The Potency entry in [10] and in experiment [13] was “inactive” each time. For the same compound, the call in experiment [3], in experiment [7], in [9], in [11], in experiment [15] and in experiment [16] was inactive.

`CN(Cc1cnc2nc(N)nc(N)c2n1)c1ccc(C(=O)N[C@@H](CCC(=O)O)C(=O)O)cc1`: the Potency result in experiment [1], in experiment [2] and in experiment [6] was “inactive” throughout. The Potency in experiment [17] is 9.7 nM (active) and 59.6 nM (active); in experiment [5], 6.1 nM (active) and 47.3 nM (active); in experiment [12] it was 0.376 µM (active). Also, the compound was called inactive in experiment [7] and in experiment [14].

`O=C(O)COCCN1CCN(C(c2ccccc2)c2ccc(Cl)cc2)CC1` (configuration not stated): the Potency entry in experiment [1], in experiment [2], in [4], in experiment [5], in experiment [6] and in experiment [8] was “inactive” in each case. Also, the Potency result in experiment [10], in [12], in experiment [13] and in [18] was “inactive” throughout. For the same compound, the call in experiment [3], in [9], in experiment [11], in experiment [14], in [15] and in [16] was inactive.
